For some of these results: Results with a measured potency or affinity are listed apart. Active and inactive are the calls of the source. Unless noted, no rule for the calls is given here.
Columns and labels:
[1] = antimalarial activity against Dd2 strain (AID 2302;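 active = growth inhibition above 50% at the single 2 µM test dose, taken to imply half-maximal potency below 2 µM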;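 also: 0% = DMSO untreated growth and 100% = chloroquine plus artemisinin killed control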); conditions: P. falciparum Dd2 in RBCs, LDH growth readout, 72 h; at 2 µM; stronger effect = higher value
[2] = human hepatoma cell viability loss – ATP luminescence, cytotoxicity control for P. falciparum antimalarial project, primary screen (AID 2303;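 active = inhibition above 50%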;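 also: 0% = DMSO wells and 100% = digitonin-killed cells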); conditions: HepG2 viability, 24-48 h, at 10 µM, stronger effect = higher value
[3] = target: L-lactate dehydrogenase (Plasmodium falciparum (isolate CDC / Honduras)) (UniProt Q27743); assay: PfLDH activity inhibition – cell lysate, 3D7 strain, counter-screen for P. falciparum growth inhibition project (AID 2304);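 also: 0% = vehicle and 100% = reference inhibitor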; conditions: P. falciparum 3D7 crude extract, LDH APAD/NBT absorbance; at 2 µM; stronger effect = higher value
[4] = inhibition of 3D7 malaria parasite growth – strain 3D7 (AID 2306);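 also: 0% = DMSO wells and 100% = chloroquine plus artemisinin control wells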; conditions: P. falciparum 3D7 erythrocytic growth, LDH absorbance, 72 h; at 2 µM; stronger effect = higher value
[5] = target: Calcium-dependent protein kinase 1 (Plasmodium falciparum (isolate 3D7)) (UniProt P62344); assay: PfCDPK1 kinase inhibitors, biochemical, TCAMS library (AID 1159585; cut-off not given, nearly all actives have IC50 up to about 0.98 µM;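 also: inhibitors leave more ATP so luminescence rises with inhibition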); conditions: recombinant PfCDPK1, Kinase-Glo ATP depletion luminescence
[6] = target: Plasmodium falciparum protein kinase 6 (PK6, PF3D7_1337100) (UniProt Q8IDW1); assay: PfPK6 kinase inhibitors, biochemical, TCAMS library (AID 1159586); conditions: recombinant PfPK6, Kinase-Glo ATP depletion luminescence
[7] = target: Protein kinase 7 (PK7), Plasmodium falciparum 3D7 (PF3D7_0213400) (UniProt Q7YTF7); assay: inhibition of Plasmodium PK7 catalytic activity – biochemical, TCAMS antimalarial set, Kinase-Glo luminescence (AID 1159587); conditions: recombinant PfPK7, Kinase-Glo ATP depletion luminescence
[8] = target: Calcium-dependent protein kinase 4 (Plasmodium falciparum (isolate 3D7)) (UniProt Q8IBS5); assay: PfCDPK4 kinase inhibitors, biochemical, TCAMS library (AID 1159588; cut-off not given, nearly all actives have IC50 up to about 0.91 µM); conditions: recombinant PfCDPK4, Kinase-Glo ATP depletion luminescence
Sequence of Calcium-dependent protein kinase 4 (Plasmodium falciparum (isolate 3D7)) (Q8IBS5 whole entry, looked up): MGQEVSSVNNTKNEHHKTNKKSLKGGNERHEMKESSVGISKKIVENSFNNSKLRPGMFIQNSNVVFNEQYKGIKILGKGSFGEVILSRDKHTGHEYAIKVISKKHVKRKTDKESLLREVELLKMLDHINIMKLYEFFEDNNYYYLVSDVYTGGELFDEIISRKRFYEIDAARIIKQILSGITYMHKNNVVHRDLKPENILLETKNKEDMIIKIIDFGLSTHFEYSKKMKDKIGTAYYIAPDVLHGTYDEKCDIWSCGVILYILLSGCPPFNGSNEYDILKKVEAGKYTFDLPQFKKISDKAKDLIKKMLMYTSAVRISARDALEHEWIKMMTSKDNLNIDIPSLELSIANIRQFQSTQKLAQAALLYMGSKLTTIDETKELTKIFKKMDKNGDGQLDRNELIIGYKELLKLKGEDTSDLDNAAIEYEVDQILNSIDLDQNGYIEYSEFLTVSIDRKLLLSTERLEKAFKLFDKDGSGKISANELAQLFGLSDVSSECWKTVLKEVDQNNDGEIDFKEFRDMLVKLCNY

Sequence of Protein kinase 7 (PK7), Plasmodium falciparum 3D7 (PF3D7_0213400) (Q7YTF7 1-343): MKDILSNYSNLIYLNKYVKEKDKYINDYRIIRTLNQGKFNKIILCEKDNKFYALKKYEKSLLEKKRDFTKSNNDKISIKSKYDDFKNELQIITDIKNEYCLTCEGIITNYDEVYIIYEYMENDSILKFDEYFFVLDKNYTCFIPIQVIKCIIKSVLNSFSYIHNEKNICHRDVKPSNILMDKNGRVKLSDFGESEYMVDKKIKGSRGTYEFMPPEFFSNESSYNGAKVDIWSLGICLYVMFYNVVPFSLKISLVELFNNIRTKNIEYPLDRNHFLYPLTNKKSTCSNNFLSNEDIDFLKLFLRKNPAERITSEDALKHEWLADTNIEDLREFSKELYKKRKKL
Sequence of L-lactate dehydrogenase (Plasmodium falciparum (isolate CDC / Honduras)) (Q27743 whole entry, looked up): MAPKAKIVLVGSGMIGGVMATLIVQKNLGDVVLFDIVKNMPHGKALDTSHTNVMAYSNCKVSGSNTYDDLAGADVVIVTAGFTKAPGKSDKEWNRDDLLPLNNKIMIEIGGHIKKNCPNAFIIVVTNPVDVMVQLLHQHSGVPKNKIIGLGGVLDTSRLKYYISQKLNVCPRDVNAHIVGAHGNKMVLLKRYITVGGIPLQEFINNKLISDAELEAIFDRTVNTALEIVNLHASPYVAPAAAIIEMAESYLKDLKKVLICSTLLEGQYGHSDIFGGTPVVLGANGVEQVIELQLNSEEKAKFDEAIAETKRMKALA
Sequence of Plasmodium falciparum protein kinase 6 (PK6, PF3D7_1337100) (Q8IDW1 1-305): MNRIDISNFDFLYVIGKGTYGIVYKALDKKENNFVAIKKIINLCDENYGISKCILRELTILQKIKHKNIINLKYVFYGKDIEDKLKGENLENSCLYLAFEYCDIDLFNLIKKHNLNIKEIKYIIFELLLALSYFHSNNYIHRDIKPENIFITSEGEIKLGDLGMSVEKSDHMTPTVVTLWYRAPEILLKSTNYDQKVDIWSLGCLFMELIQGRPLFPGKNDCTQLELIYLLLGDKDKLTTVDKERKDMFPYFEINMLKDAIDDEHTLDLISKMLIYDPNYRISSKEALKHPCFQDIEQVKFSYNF
Sequence of Calcium-dependent protein kinase 1 (Plasmodium falciparum (isolate 3D7)) (P62344 whole entry, looked up): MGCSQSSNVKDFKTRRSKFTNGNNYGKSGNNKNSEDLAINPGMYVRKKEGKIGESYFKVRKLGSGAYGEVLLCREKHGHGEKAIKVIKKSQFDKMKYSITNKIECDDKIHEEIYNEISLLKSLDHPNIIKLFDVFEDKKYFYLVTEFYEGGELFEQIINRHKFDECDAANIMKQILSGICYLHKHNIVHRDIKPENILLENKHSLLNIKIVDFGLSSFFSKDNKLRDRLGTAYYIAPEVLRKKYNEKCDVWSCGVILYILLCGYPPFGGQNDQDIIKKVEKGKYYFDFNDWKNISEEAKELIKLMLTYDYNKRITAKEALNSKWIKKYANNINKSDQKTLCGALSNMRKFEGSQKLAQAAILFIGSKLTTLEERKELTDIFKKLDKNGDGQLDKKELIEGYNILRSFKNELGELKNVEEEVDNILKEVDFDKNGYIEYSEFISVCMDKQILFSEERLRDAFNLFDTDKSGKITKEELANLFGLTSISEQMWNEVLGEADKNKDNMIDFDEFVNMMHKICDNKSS

CN1c2ccccc2Sc2cc(CNCCSCCNCc3ccc4c(c3)Sc3ccccc3N4C)ccc21
active: inhibition [2] 58% | growth inhibition [4] 84%
inactive: growth inhibition [1] 44% | inhibition [3] 0% | outcome [5] | outcome [6] | outcome [7] | outcome [8]

CC(NC(=O)c1ccc(O)c(-c2ccc(Cl)c(Cl)c2)c1)C(=O)NCCN1CCOCC1 (stereo not given)
inactive: growth inhibition [1] 7% | inhibition [2] 2% | inhibition [3] -3% | outcome [5] | outcome [6] | outcome [7] | outcome [8]
active: growth inhibition [4] 87%

CN(C)c1ccc(CN2CCC(NC(=O)c3ccc(-c4cccc(C(F)(F)F)c4)s3)CC2)cc1
inactive: growth inhibition [1] 40% | inhibition [3] -4% | outcome [5] | outcome [6] | outcome [7] | outcome [8]
active: inhibition [2] 90% | growth inhibition [4] 97%

CCc1cccc2c(C#N)cn(CC(=O)NCCc3ccccc3)c12
inactive: inhibition [2] 1% | inhibition [3] 2% | outcome [5] | outcome [6] | outcome [7] | outcome [8]
active: growth inhibition [1] 64% | growth inhibition [4] 95%

O=C(Nc1ccc(-c2cccc(-c3nc4ccccc4[nH]3)c2)cc1)c1cnn2cccnc12
inactive: growth inhibition [1] 36% | inhibition [3] -1% | outcome [5] | outcome [6] | outcome [7] | outcome [8]
active: inhibition [2] 64% | growth inhibition [4] 99%

CC(C)NC(=O)c1cccc(-c2cccc(OCCN3CCSCC3c3ccccc3)c2)c1 (stereo not given)
active: growth inhibition [4] 89%
inactive: growth inhibition [1] 45% | inhibition [2] 24% | inhibition [3] 2% | outcome [5] | outcome [6] | outcome [7] | outcome [8]

CCc1cn(C)c2c(N3CCCC3=O)cc(C(=O)N[C@@H](Cc3ccccc3)[C@H](O)CNC3CCCCC3)cc12
inactive: inhibition [2] 8% | inhibition [3] -1% | outcome [5] | outcome [6] | outcome [7] | outcome [8]
active: growth inhibition [1] 98% | growth inhibition [4] 97%

Cc1ccccc1C(=O)Nc1cccc(-c2nc3ncccn3c2C)c1
inactive: inhibition [2] -5% | inhibition [3] 1% | outcome [5] | outcome [6] | outcome [7] | outcome [8]
active: growth inhibition [1] 94% | growth inhibition [4] 94%

COc1ccc(-c2cccc(NC(=O)c3ccc(C#N)cc3)c2)cc1CNC(C)C
active: growth inhibition [4] 100%
inactive: growth inhibition [1] 14% | inhibition [2] 25% | inhibition [3] -1% | outcome [5] | outcome [6] | outcome [7] | outcome [8]

O=C(NCCCNc1ccc2ccccc2n1)c1cc2c(Cl)cc(Cl)cc2[nH]1
active: growth inhibition [1] 100% | growth inhibition [4] 100%
inactive: inhibition [2] 40% | inhibition [3] 4% | outcome [5] | outcome [6] | outcome [7] | outcome [8]

COCCNCc1cccc(-c2ccc(CNC3CCN(Cc4ccccc4)CC3)cc2)c1
inactive: inhibition [2] 34% | inhibition [3] -7% | outcome [5] | outcome [6] | outcome [7] | outcome [8]
active: growth inhibition [1] 97% | growth inhibition [4] 100%

CC(C)C[C@H](NC(=O)c1cc2ccccc2s1)C(=O)N[C@H]1CCN(Cc2ccc(OCCN3CCNCC3)c3ccccc23)C1
active: growth inhibition [1] 96% | growth inhibition [4] 101%
inactive: inhibition [2] 43% | inhibition [3] 3% | outcome [5] | outcome [6] | outcome [7] | outcome [8]

N#Cc1ccc(CN2CCC(Oc3ccc(NC(=O)c4cccs4)cc3Cl)CC2)cc1
active: growth inhibition [1] 96% | growth inhibition [4] 95%
inactive: inhibition [2] 26% | inhibition [3] -1% | outcome [5] | outcome [6] | outcome [7] | outcome [8]

CN1CCN(c2cc(NC(=O)Nc3ccc(-c4ccncc4)c(Cl)c3)ccc2Br)CC1
inactive: inhibition [2] 23% | inhibition [3] 2% | outcome [5] | outcome [6] | outcome [7] | outcome [8]
active: growth inhibition [1] 99% | growth inhibition [4] 101%

CC(C)C[C@H](NC(=O)c1ccc(OCCN2CCOCC2)cc1)C(=O)N[C@H](/C=N/NC(=O)OC(C)(C)C)CCc1ccccc1
active: growth inhibition [1] 87% | growth inhibition [4] 96%
inactive: inhibition [2] 8% | inhibition [3] -4% | outcome [5] | outcome [6] | outcome [7] | outcome [8]

CS(=O)(=O)c1ccc(CNCc2ccc(-c3cccc(-c4nc5ccc(F)cc5[nH]4)c3)cc2)cc1
active: growth inhibition [1] 74% | growth inhibition [4] 102%
inactive: inhibition [2] 33% | inhibition [3] -5% | outcome [5] | outcome [6] | outcome [7] | outcome [8]

COc1cccc(-c2cnc(N)c(-c3nc4ccc(F)cc4[nH]3)c2)c1
inactive: growth inhibition [1] 43% | inhibition [2] 47% | inhibition [3] 5% | outcome [5] | outcome [6] | outcome [7] | outcome [8]
active: growth inhibition [4] 97%

O=C(NCc1ccc(F)cc1)Nc1ccc(-c2cccc(-c3nc4ccc(F)cc4[nH]3)c2)cc1
inactive: inhibition [2] 31% | inhibition [3] -1% | outcome [5] | outcome [6] | outcome [7] | outcome [8]
active: growth inhibition [1] 99% | growth inhibition [4] 100%

COc1cccc(Nc2nc(C)cc(NCc3ccc(-c4c(C)noc4C)cc3)n2)c1
active: growth inhibition [4] 98%
inactive: growth inhibition [1] 42% | inhibition [2] 33% | inhibition [3] -1% | outcome [5] | outcome [6] | outcome [7] | outcome [8]

COc1ccc2c(NN=Cc3cccc(Cl)c3)ccnc2c1
active: growth inhibition [1] 94% | growth inhibition [4] 101%
inactive: inhibition [2] 32% | inhibition [3] -3% | outcome [5] | outcome [6] | outcome [7] | outcome [8]
